GAA850 FXN act = FXN promoter activators, primary screen, cell-based, luciferase luminescence, HEK293 lucGAA850. HEK293 lucGAA850 FXN promoter luciferase reporter, 24 h; percent of 10 µM SAHA response. activation, % at 6 µM. 360,000 compounds, 0.56% hits;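 active means activation above the average of all compounds screened plus 3 SD, cutoff fixed separately per campaign, cut at about 7.5% in these data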
FAS-TE inh = FAS thioesterase domain inhibitors, primary screen, biochemical, fluorescence intensity, uHTS; Fatty acid synthase (Homo sapiens), P49327; recombinant FAS-TE, OMFH fluorogenic substrate, fluorescence endpoint; inhibition, % at 15 µM; 360,000 compounds, 0.67% hits;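 active means compounds whose normalised, plate-corrected inhibition of enzyme fluorescence in the single-dose primary screen is 50% or more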
SMARCA2 activ = SMARCA2 (BRM) function activators, primary screen, cell-based, luminescence, high throughput; MG213 cells, MMTV-luciferase reporter, dexamethasone, overnight; activation, % at 9.1 µM; 370,000 compounds, 1% hits; AID 652017, 2013; in the data active means activation above about 7.8%
KLK7 zymogen act = proKLK7 zymogen activators, primary screen, biochemical, fluorescence intensity; Kallikrein-7 (Homo sapiens), P49862; activation, % at 7 µM; 370,000 compounds, 0.9% hits; purified proKLK7, EDANS-DABCYL substrate fluorescence; 100% is mature enzyme control, 0% vehicle;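 active means activation above the mean of all tested compounds plus 3 SD, computed per campaign excluding outliers beyond control limits, cut at about 13% in these data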
FAS-TE inh conf = FAS thioesterase domain inhibitors, confirmation, biochemical, fluorescence intensity, single concentration; shares compounds with FAS-TE inh; recombinant FAS-TE, OMFH fluorogenic substrate; inhibition, % at 15 µM; 2,300 compounds, 45% hits; AID 624325, 2012;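 active means compounds inhibiting the enzyme by at least 50% at 15 µM in any one of the replicates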
A number is an active result; i = inactive; nt = not tested or not shown. Sampled rows, rich in hits. Any-hit rate of the full collection: about 2.9%.

SMILES	GAA850 FXN act	FAS-TE inh	SMARCA2 activ	KLK7 zymogen act	FAS-TE inh conf
S=C(NCCc1ccccc1)N1Cc2cc(Br)ccc2-n2nncc2C1	nt	62	i	i	25
O=c1[nH]c2cc(Cl)ccc2n1C1CCN(Cc2ccc(-c3nc4ccc(F)cc4nc3-c3ccccc3)cc2)CC1	nt	nt	i	i	nt
O=c1[nH]c2ccccc2n1C1CCN(C(c2ccnc3ccccc23)c2nnnn2-c2ccc3c(c2)OCCO3)CC1 (stereo unspecified)	nt	i	i	i	nt
O=c1[nH]c2ccccc2n1C1CCN(C(CCc2ccccc2)c2nnnn2-c2ccc3c(c2)OCCO3)CC1 (stereo unspecified)	nt	89	i	i	i
CC1CC(OP(O)(=S)c2ccc(N(C)C)cc2NC(=O)c2cccs2)CC(C)(C)C1 (stereo unspecified)	i	i	i	i	nt
O=S(=O)(c1cc(Cl)cc(Cl)c1)N1Cc2cc(-c3ccccc3)ccc2-n2nncc2C1	nt	86	i	i	i
Cc1ccccc1C(=O)N1Cc2cnnn2-c2ccccc2C1C#N (stereo unspecified)	i	i	i	i	nt
CSc1ccc(C(=O)C2CCCN(CCCn3cccn3)C2)cc1 (stereo unspecified)	i	i	i	i	nt
COc1ccc(-n2nnnc2C(c2ccccc2OC(F)(F)F)N2CCC3(CC2)C(=O)NCN3c2ccccc2)cc1 (stereo unspecified)	nt	60	i	i	i
CCC(=NCCOc1ccc(Cl)cc1)c1c(O)n(C)c(=O)n(C)c1=O	i	i	i	i	nt
CN1CCN(c2cc([N+](=O)[O-])ccc2Cl)CC1	i	i	i	i	nt
CCC1CN1P1(=O)OCC(C)([N+](=O)[O-])CO1 (stereo unspecified)	i	i	i	i	nt
CN1CCc2nc(SCc3ccccc3Br)c(C#N)cc2C1	i	54	i	i	45
CCNC(=O)NNC(=O)C1CC(c2cccnc2)=NO1 (stereo unspecified)	i	i	i	i	nt
COc1ccc2nc(-c3ccc(CN4CCC(n5c(=O)[nH]c6ccccc65)CC4)cc3)c(-c3ccccc3)nc2c1	nt	76	i	i	i
COc1ccc(-n2nnnc2C(c2ccccc2OC(F)(F)F)N2CCC(n3c(=O)[nH]c4ccccc43)CC2)cc1 (stereo unspecified)	nt	60	i	i	i
O=C1NCN(c2ccccc2)C12CCN(C(c1ccccc1OC(F)(F)F)c1nnnn1-c1ccc3c(c1)OCCO3)CC2 (stereo unspecified)	nt	82	i	i	i
C=CCn1c(=O)c(C=Nc2c(OC)cccc2[N+](=O)[O-])c(O)n(CCCC)c1=O	i	70	i	i	i
CCOC(=O)[C@]12Cc3cc(C)ccc3[C@H]1N(CCC(=O)OC)C(=O)c1cc(OC)ccc12	nt	i	i	i	nt
CC(C)[C@H]1C(=O)N2CCC[C@H]2[C@]2(O)O[C@](NC(=O)[C@@H]3C=C4c5cccc6[nH]cc(c56)C[C@H]4N(C)C3)(C(C)C)C(=O)N12	i	i	nt	nt	nt
CCOC(=O)[C@]12Cc3cc(C)ccc3[C@H]1N(C1CCCCC1)C(=O)c1cc(OC)ccc12	nt	85	i	i	40
COC(=O)C1=C(c2cccc3c2S(=O)(=O)c2ccccc2-3)C[C@@H]2CC[C@H]1N2C(=O)N1CCc2cc(OC)c(OC)cc2C1	i	68	i	i	i
CCOC(=O)[C@]12Cc3cc(C)ccc3[C@H]1N(C(C)C)C(=O)c1ccccc12	nt	57	i	i	i
O=C1NCN(c2ccccc2)C12CCN(C(c1cccs1)c1nnnn1Cc1ccccc1)CC2 (stereo unspecified)	nt	i	i	i	nt
C#C[C@]1(O)CCC2C3C(=O)C=C4C=CCC[C@]4(C)C3CC[C@@]21C (stereo partly specified)	i	i	i	i	nt
SMILES	GAA850 FXN act	FAS-TE inh	SMARCA2 activ	KLK7 zymogen act	FAS-TE inh conf
CCOC(=O)[C@]12Cc3cc(OC)ccc3[C@H]1N(C1CCCCC1)C(=O)c1cc(OC)ccc12	nt	62	i	i	i
O=C1C=CC(=O)C2C1C1(Cl)C(Cl)=C(Cl)C2(Cl)C1(Cl)Cl (stereo unspecified)	i	60	i	i	57
Cc1ccc2nc(-c3ccc(CN4CCC(n5c(=O)[nH]c6ccccc65)CC4)cc3)c(-c3ccccc3)nc2c1	nt	72	i	i	i
O=P(NS(=O)(=O)c1ccc(Br)cc1)(Oc1ccccc1)Oc1ccccc1	i	i	i	i	nt
O=Cc1cn(Cc2cccc([N+](=O)[O-])c2)c2ccccc12	i	55	i	i	59
NC(N)=N/N=C/c1cn(-c2ccccc2)nc1-c1cccs1	i	i	i	i	nt
COC(=O)C1=C(c2cccc3c2S(=O)(=O)c2ccccc2-3)C[C@@H]2CC[C@H]1N2C(=O)N1CCOCC1	i	i	i	i	nt
COc1ccc(C(c2nnnn2-c2ccc3c(c2)OCCO3)N2CCC(n3c(=O)[nH]c4ccccc43)CC2)cc1 (stereo unspecified)	nt	54	i	i	i
CN(Cc1cccc(-c2cccnc2)c1)C(=O)Oc1ccc([N+](=O)[O-])cc1	nt	51	i	i	i
Cc1cccc(CSc2nc3c(cc2C#N)CN(C)CC3)c1	i	i	i	i	nt
CC(C)[C@H]1C(=O)O[C@H](C(C)C)C(=O)N(C)[C@@H](C(C)C)C(=O)O[C@H](C(C)C)C(=O)N(C)[C@@H](C(C)C)C(=O)O[C@H](C(C)C)C(=O)N1C	i	i	nt	nt	nt
Cc1cccc(C)c1-n1nnnc1C(CCc1ccccc1)N1CCC(n2c(=O)[nH]c3ccccc32)CC1 (stereo unspecified)	nt	54	i	i	i
O=C(NN=Cc1ccc(N(CCCl)CCCl)cc1)c1cc(=O)[nH]c(=O)[nH]1	i	i	i	i	nt
CCOC(=O)[C@]12Cc3cc(C)ccc3[C@H]1N(Cc1ccccc1)C(=O)c1ccccc12	i	i	i	i	nt
COc1c(C)cc(C(=O)C2CCCN(C3CCOCC3)C2)cc1C (stereo unspecified)	i	i	i	i	nt
O=c1[nH]c2ccccc2n1C1CCN(Cc2ccc(-c3nc4ccc(F)cc4nc3-c3ccccc3)cc2)CC1	nt	63	i	i	i
CCC(c1nnnn1-c1ccc(OC)cc1)N1CCC(n2c(=O)[nH]c3ccccc32)CC1 (stereo unspecified)	nt	i	i	i	nt
O=c1[nH]c2ccccc2n1C1CCN(Cc2ccc(-c3nc4ccccc4nc3-c3ccccc3)cc2)CC1	nt	61	i	i	i
COc1ccc(C(c2nnnn2-c2ccc(OC)cc2)N2CCC3(CC2)C(=O)NCN3c2ccccc2)cc1 (stereo unspecified)	nt	52	i	i	i
COc1cccc(C(c2nnnn2-c2c(C)cccc2C)N2CCC(n3c(=O)[nH]c4ccccc43)CC2)c1OC (stereo unspecified)	nt	82	i	i	i
COc1ccc2c(c1)C(c1ccc(N(CCCl)CCCl)cc1)=NCC2	i	i	i	i	nt

Screening results (PubChem)
